Bioassay records: PubChem, several laboratories
Compounds with a hit are over-represented: about 3.1% of the library has one in this group of screens.
MEKK3 PB1 HTS = raises or lowers MEK5 binding to the human MEKK3 PB1 domain. bead-based flow cytometry, Alexa488-MEK5 binding to MEKK3; actives lie on both sides; 0 = blocked by unlabeled MEK5, 100 = vehicle. binding response (% of control), % at 10 µM. 290,000 compounds, 1.4% hits;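 active means binding response more than 3 SD above or below the average of its plate-row segment, actives on both sides; inconclusive means wells at one plate position flagged as instrument error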;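 further: Alexa488 bead fluorescence after subtracting the streptavidin-only scavenger bead signal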
Target sequence (Q99759 whole entry, looked up, the tested form may be a part): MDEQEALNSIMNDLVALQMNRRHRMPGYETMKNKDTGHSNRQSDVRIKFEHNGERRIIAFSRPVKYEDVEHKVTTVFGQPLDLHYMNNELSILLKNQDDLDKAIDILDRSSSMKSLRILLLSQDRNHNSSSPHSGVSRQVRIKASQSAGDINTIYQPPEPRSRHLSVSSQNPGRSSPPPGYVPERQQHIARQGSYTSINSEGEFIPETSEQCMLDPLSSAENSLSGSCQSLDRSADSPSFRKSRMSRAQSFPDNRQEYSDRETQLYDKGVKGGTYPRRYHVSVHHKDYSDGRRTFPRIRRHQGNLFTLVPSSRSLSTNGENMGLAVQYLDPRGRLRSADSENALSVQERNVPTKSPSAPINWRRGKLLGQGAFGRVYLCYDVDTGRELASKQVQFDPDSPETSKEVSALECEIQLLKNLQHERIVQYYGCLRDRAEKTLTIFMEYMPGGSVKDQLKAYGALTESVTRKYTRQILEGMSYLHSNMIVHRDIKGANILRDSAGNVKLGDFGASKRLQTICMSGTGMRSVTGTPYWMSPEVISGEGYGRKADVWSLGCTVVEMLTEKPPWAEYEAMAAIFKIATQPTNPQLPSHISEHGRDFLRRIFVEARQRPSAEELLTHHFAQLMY
UBC13 polyUb = human UBC13 polyubiquitination inhibition; P61088; 330,000 compounds, 0.47% hits; AID 485273; inhibition, % at 20 µM; UBC13 polyubiquitin chain formation, TR-FRET; in the data active means inhibition above about 45%, passing the limit was not always enough; inconclusive means no clear call, values can overlap the other calls
Target sequence (P61088 whole entry, looked up): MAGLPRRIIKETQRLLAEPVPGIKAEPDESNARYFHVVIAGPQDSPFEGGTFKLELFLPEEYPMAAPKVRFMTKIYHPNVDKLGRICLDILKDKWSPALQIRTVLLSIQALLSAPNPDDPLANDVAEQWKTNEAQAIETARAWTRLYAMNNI
PREPL inhibitor = human PREPL enzyme inhibition | Q4J6C6 | recombinant PREPL, fluorescence polarization activity-based probe | inhibition, % at 5.96 µM | 320,000 compounds, 0.68% hits | AID 2751; in the data active means inhibition above about 43%;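 further: 0% = enzyme with DMSO and 100% = wells lacking enzyme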
MEKK2 mut-MEK5 = signal of MEK5 binding to mutant human MEKK2 PB1 domain | bead flow cytometry, Alexa488-MEK5 binding to MEKK2 mutant | AID 1530 | percent response, % at 10 µM | 290,000 compounds, 0.35% hits; in the data active means percent response above about 24%, passing the limit was not always enough
MEKK2wt PB1 HTS = raises or lowers MEK5 binding to wildtype human MEKK2 PB1 domain; Q9Y2U5; bead flow cytometry, Alexa488-MEK5 binding to MEKK2 WT; actives lie on both sides; binding response (% of control), % at 10 µM; 290,000 compounds, 1.1% hits; AID 1531; in the data active means binding response below about 67% or above about 130%; inconclusive means no clear call, values can overlap the other calls; inactive means in between
ATG4B inhibitor = inhibitors of human ATG4B cysteine protease | 340,000 compounds, 0.51% hits | AID 504462 | Q9Y4P1 | ATG4B cleavage of LC3-PLA2, NBD-HPC fluorescence, 1 h | inhibition, % at 8.33 µM; in the data active means inhibition above about 40%
Casp3 UBC13 ctr = inhibits human caspase-3 in UBC13 counter-screen; Recombinant caspase-3, Caspase-Glo 3/7 luminescence, 60 min; 1,400 compounds, 4% hits; inhibition, % at 20 µM; AID 488856; shares compounds with UBC13 polyUb;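 active means mean inhibition across replicates above about 26%, limit read from the data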;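 further: plate controls were DMSO with caspase-3 for no effect and DMSO wells lacking enzyme for full effect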
UBC13 confirm = confirmation of human UBC13 polyubiquitin inhibitors; shares compounds with UBC13 polyUb; UBC13 polyubiquitination, TR-FRET, biochemical; inhibition, % at 10 µM; 1,400 compounds, 68% hits; in the data active means inhibition above about 45%; inconclusive means no clear call, values can overlap the other calls
Starred values were filed as active, the others as inactive; ? = inconclusive; nt = no result given; [ ] = another dose, or the depositor's remark.

SMILES | MEKK3 PB1 HTS | UBC13 polyUb | PREPL inhibitor | MEKK2 mut-MEK5 | MEKK2wt PB1 HTS | ATG4B inhibitor | Casp3 UBC13 ctr | UBC13 confirm
COc1ccc(/C=C2\Sc3ccc(C(=O)N4CCN(Cc5ccccc5)CC4)cc3N(C)C2=O)cc1OC | 104.0 | -0.5 | 30.8 | 3.0 | 109.0 | -17.2 | nt | nt
COC(=O)C1=C(C)N(Cc2ccccc2)C(=NCc2ccc(OC)cc2)N[C@H]1c1cccc(F)c1 | 105.0 | 74.2* | -22.2 | 5.0 | 133.0 | -5.8 | 3.2 | 65.6*
COC(=O)c1c(C(=O)OC)c(-c2cccc(Cl)c2)n2c1CS(=O)(=O)C2 | 112.0 | -1.0 | 1.6 | 7.0 | 107.0 | 11.1 | nt | nt
CCCN(CCC)CCNC(=O)c1cc2c(=O)n(CC)c3ccccc3c2s1 | 73.0 | 73.0* | -79.2 | -9.0 | 96.0 | 30.8 | -3.2 | 74.0*
COc1ccc(C(=O)Nn2c(SCC(=O)c3ccc(Cl)cc3)nc3ccccc3c2=O)cc1 | 93.0 | 50.0* | 1.8 | -8.0 | 87.0 | 3.6 | -0.4 | 56.0*
Cc1nn(C)cc1CN(C)Cc1ccc(OCC(O)CN2CCCCC2)cc1 (stereo not given) | 98.0 | 4.3 | 1.2 | 17.0 | 121.0 | 0.2 | nt | nt
CCn1c(=O)c2cc(C(=O)NCCN(C)C)sc2c2ccccc21 | 105.0 | 46.0* | -1.2 | 6.0 | 113.0 | -5.6 | -0.6 | 35.2
CCC(C)(C)NC(=O)CN(C(=O)c1snc(C(N)=O)c1N)c1ccc2c(c1)OCCO2 | 104.0 | 70.2* | -8.0 | 8.0 | 102.0 | 1.9 | -5.7 | 59.4*
O=C(Nc1ccc(C2=NCCN2)cc1)c1ccc(C(=O)Nc2ccc(C3=NCCN3)cc2)c(Cl)c1 | 72.0*[inhibitor] | 103.9* | -7.6 | 31.0* | 149.0* | 5.1 | -0.4 | 117.9*
O=C(COC(=O)/C=C/c1ccc(F)cc1)NCC1CCCO1 (stereo not given) | nt | -8.3 | 9.5 | nt | nt | -3.7 | nt | nt
O=C(CCCCCN1C(=O)c2ccccc2C1=O)NCCc1nc2ccccc2[nH]1 | 103.0 | 55.6* | 11.4 | -2.0 | 102.0 | -2.0 | 0.1 | 53.1*
O=C1NC2(CCCCCC2)N=C1c1ccc(Br)cc1 | 103.0 | 48.8* | -8.9 | -4.0 | 99.0 | -2.0 | -2.8 | ?
c1cncc(C2OCC3(CO2)COC(c2cccnc2)OC3)c1 (stereo not given) | 97.0 | 10.7 | 7.0 | -3.0 | 98.0 | 7.0 | nt | nt
CCOC(=O)c1nn(-c2ccccc2)c(=O)cc1OCC(=O)Nc1ccccc1OCC | nt | 56.7* | -3.1 | nt | nt | 3.8 | -1.9 | ?
CCc1cccc(NC(=O)CSC2=NS(=O)(=O)c3ccccc32)c1 | 101.0 | 47.2* | -5.5 | -1.0 | 100.0 | -5.3 | 0.4 | 24.6
COc1ccc(NC(=O)CSc2nc3c(sc4ccccc43)c(=O)n2CCCN2CCCC2)cc1 | 105.0 | 49.8* | -9.8 | 39.0* | 176.0* | 1.1 | -1.8 | 54.3*
CCn1c(=O)cc(SCC(=O)N2CCN(Cc3ccc4c(c3)OCO4)CC2)c2ccccc21 | 104.0 | 61.3* | -7.0 | 8.0 | 113.0 | -15.5 | -2.3 | ?
O=C(CCN1C(=O)C2C3C=CC(C3)C2C1=O)N1CCN(c2ccc(F)cc2)CC1 (stereo not given) | 87.0 | -9.2 | 22.2 | -8.0 | 90.0 | 12.7 | nt | nt
CN(C)c1ccc(NC(=O)c2ccc(N3CCOCC3)nc2)cc1 | 98.0 | -11.0 | 37.6 | 10.0 | 106.0 | -0.7 | nt | nt
FC(F)(F)c1ccc(N2CCN(c3ncnc4c3nnn4Cc3ccccc3Cl)CC2)cc1 | 109.0 | 10.6 | 2.0 | 4.0 | 105.0 | -17.9 | nt | nt
CCN(CC)S(=O)(=O)c1ccc(OCC(=O)NCc2ccco2)cc1 | 90.0 | 10.8 | 3.9 | -15.0 | 90.0 | -6.3 | nt | nt
Cc1ccc2nc(C)cc(N/N=C/c3cccc(O)c3)c2c1 | 103.0 | 6.4 | 23.9 | 5.0 | 104.0 | 4.0 | nt | nt
CCN(Cc1ccccc1)C(=O)c1nn(-c2ccc(OC)cc2)c(=O)c2c1c1ccccc1n2C | 102.0 | 45.2* | 1.0 | -4.0 | 91.0 | -11.6 | -1.7 | ?
Cc1nc(N)sc1C(=O)N/N=C/c1c[nH]c2ccccc12 | 104.0 | 79.2* | 11.4 | 6.0 | 105.0 | -8.7 | 14.1 | 113.7*
CCSc1ccccc1C(=O)N1CCN(Cc2ccc3c(c2)OCO3)CC1 | 98.0 | 99.1* | 14.2 | 3.0 | 95.0 | -1.5 | -0.8 | 9.1
SMILES | MEKK3 PB1 HTS | UBC13 polyUb | PREPL inhibitor | MEKK2 mut-MEK5 | MEKK2wt PB1 HTS | ATG4B inhibitor | Casp3 UBC13 ctr | UBC13 confirm
Cc1ccc(C(=O)COC(=O)c2cc(Cl)ccc2O)cc1[N+](=O)[O-] | 101.0 | 7.5 | 12.7 | 0.0 | 101.0 | -4.8 | nt | nt
Cc1cccc(NCC(=O)N/N=C\c2cccc(Oc3ccccc3)c2)c1 | 100.0 | -3.3 | 5.4 | -1.0 | 102.0 | 4.5 | nt | nt
CCN(CC)S(=O)(=O)c1ccc(C(=O)NNC(=O)C2CCN(S(=O)(=O)c3ccc(Cl)cc3)CC2)cc1 | 97.0 | 77.7* | -3.4 | -1.0 | 97.0 | -4.5 | 0.3 | 77.0*
COc1ccccc1NS(=O)(=O)c1cccc(C(=O)NNC(=O)c2ccc(Cl)nc2)c1 | nt | 45.2* | 1.8 | nt | nt | -5.1 | 2.2 | 24.9
CC(C)N(Cc1ccccc1)C(=O)CN1C(=O)NC2(CCCC2)C1=O | nt | -2.4 | -3.8 | nt | nt | 0.6 | nt | nt
COC(=O)C1=C(C)N(Cc2ccccc2)C(=NCc2cccc(Cl)c2)N[C@H]1c1cccc(F)c1 | nt | 72.0* | -60.8 | nt | nt | -2.0 | -1.4 | 86.4*
CCn1c(=O)cc(SCC(=O)NCCCN2CCC(C)CC2)c2ccccc21 | 102.0 | 22.1 | 22.3 | 0.0 | 100.0 | -5.7 | nt | nt
CC(/C=N/NC(=O)c1sc(N)nc1C)=C\c1ccccc1 | 108.0 | 85.2* | 16.4 | 0.0 | 103.0 | -12.0 | 42.7* | 96.1*
Cc1ccc(OCCCC(=O)Nc2ccc(S(=O)(=O)N3CCOCC3)cc2)cc1 | nt | 56.0* | 4.1 | nt | nt | -6.6 | -2.6 | 37.0
COc1cccc(/C=C2/Sc3ccc(C(=O)NCCN4CCCCCC4)cc3NC2=O)c1 | 112.0 | 66.2* | -19.0 | 71.0* | 280.0* | -0.2 | 0.7 | 92.3*
Cc1c(C)n(Cc2ccccc2)c2ncnc(N)c12 | 109.0 | 58.9* | -34.0 | 3.0 | 103.0 | -3.6 | 0.8 | 61.1*
COc1ccc(C(=O)Nn2c(SCC(=O)NCc3ccco3)nc3ccccc3c2=O)cc1 | 113.0 | 70.7* | -6.3 | 5.0 | 121.0 | -13.7 | 24.8 | 73.9*
CCN(CC(=O)Nc1c(F)cccc1F)C(=O)CCOc1ccccc1 | nt | 54.6* | 8.0 | nt | nt | 4.6 | 2.4 | -3.9
CCCCC1=CC2=C(c3ccco3)C(=O)C(C)(OC(=O)c3ccc(OC)cc3)C(=O)C2=CN1c1ccccc1 (stereo not given) | 98.0 | -13.6 | 28.7 | 4.0 | 93.0 | 12.6 | nt | nt
O=C1Cc2ccccc2Sc2ccc(O)cc21 | 96.0 | 50.9* | 1.4 | -3.0 | 97.0 | -9.7 | -0.6 | 41.8
